KAT2A inh = qHTS Assay for Inhibitors of GCN5L2; GCN5L2 HAT assay, ThioGlo1 CoA-SH fluorescence; Potency, µM (highest dose often 58.9 µM), for the others: at the highest dose activity change, negative = inhibition, usual class: inhibitors; 0.21% of 390,000 active; AID 504327, 2011; also: % is scaled to controls: 0 for no effect and ±100 for the full control effect
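GCN5L2 (20 nM) in 50mM HEPES pH 7.5, 0.1mM EDTA, 0.01% Tween-20 preincubated 15 min with compounds at room temperature. Reaction started with H3(1-25) 75uM, acetyl-CoA 70uM, ThioGlo1 50uM; CoA-thiol fluorescence (Ex340/Em540) read at 0 and 20 min.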
GLS inh = qHTS for Inhibitors of Glutaminase (GLS) | Glutaminase kidney isoform, mitochondrial (Homo sapiens), O94925 | GLS enzymatic activity, qHTS titration | Potency, µM (series often up to 45.5 µM), for inactives: at the highest dose activity change, negative = inhibition, actives largely listed as inhibitors | 0.21% of 410,000 active | AID 624170, 2012; also: % is scaled to controls: 0 for no effect and ±100 for the full control effect
Target sequence (O94925 whole entry, looked up, canonical isoform): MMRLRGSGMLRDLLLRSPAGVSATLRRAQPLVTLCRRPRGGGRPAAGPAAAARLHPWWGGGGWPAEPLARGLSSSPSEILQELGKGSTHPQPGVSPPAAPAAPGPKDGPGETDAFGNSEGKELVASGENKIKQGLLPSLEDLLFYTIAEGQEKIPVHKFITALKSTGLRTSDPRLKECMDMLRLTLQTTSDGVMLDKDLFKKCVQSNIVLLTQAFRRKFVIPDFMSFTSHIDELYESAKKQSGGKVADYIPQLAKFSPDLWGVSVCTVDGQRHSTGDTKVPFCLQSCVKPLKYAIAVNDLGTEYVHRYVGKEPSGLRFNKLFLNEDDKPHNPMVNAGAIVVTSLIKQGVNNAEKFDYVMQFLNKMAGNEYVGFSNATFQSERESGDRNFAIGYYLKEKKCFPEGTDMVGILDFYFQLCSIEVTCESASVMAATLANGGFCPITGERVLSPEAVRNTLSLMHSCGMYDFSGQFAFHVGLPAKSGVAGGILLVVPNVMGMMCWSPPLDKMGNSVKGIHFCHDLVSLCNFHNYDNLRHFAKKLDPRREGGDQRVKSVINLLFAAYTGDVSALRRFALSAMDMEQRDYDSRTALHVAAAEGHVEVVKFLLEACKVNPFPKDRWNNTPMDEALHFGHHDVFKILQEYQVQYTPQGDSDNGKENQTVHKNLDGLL
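Compounds were pin-transferred onto hKGA, after which L-glutamine (1 mM solution) and a detection mix of glutamate oxidase, HRP and Amplex Red were added. Initial and 30 min RT fluorescence reads were collected.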
Pol kappa inh = qHTS for Inhibitors of Polymerase Kappa. 0.53% of 400,000 active. Potency, µM (doses to about 107 µM), for the others: top-dose activity, negative = inhibition, usual class: inhibitors. AID 588579, 2011. DNA polymerase kappa (Homo sapiens), Q9UBT6. purified Pol kappa, fluorescent DNA synthesis assay, 10 min; also: % is scaled to controls: 0 for no effect and ±100 for the full control effect
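50 nM final substrate added after 15 min RT preincubation of 10 nM Pol kappa with compound; fluorescence read at 0 and 10 min.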
Pol iota inh = qHTS for Inhibitors of Polymerase Iota. Pol iota fluorescent replication assay, 10 min. DNA polymerase iota (Homo sapiens), Q9UNA4. AID 588590, 2011. 1% of 390,000 active. Potency, µM (top dose mostly 115 µM), for inactives: top-dose activity, negative = inhibition, actives largely listed as inhibitors
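Fluorescent replication assay read twice, at 0 min and 10 min after adding 50 nM (final) substrate. Enzyme (10 nM) and compounds were first incubated 15 min at room temperature; enzyme-free buffer wells were negative controls.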
POLB inh = qHTS Assay for Inhibitors of DNA Polymerase Beta. Potency, µM (doses to about 114 µM), for inactives: at the highest dose activity change, negative = inhibition, hits mostly inhibitors. AID 485314, 2010. Pol beta primer extension/strand displacement, fluorescence kinetic. P06746. 1.3% of 340,000 active; also: % is scaled to controls: 0 for no effect and ±100 for the full control effect
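Pol beta (10 nM) and compounds were preincubated 15 min at room temperature, then 50 nM substrate (final) started primer extension/strand displacement. Reads were taken at 0 and 10 min; concentration-response data were fitted to a four-parameter Hill equation.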
POLH inh = qHTS for Inhibitors of Polymerase Eta. recombinant Pol eta, fluorescent DNA replication assay. Potency, µM (doses to about 114 µM), for inactives: at the top dose activity change, negative = inhibition, most hits filed as inhibitors. 1.2% of 390,000 active. AID 588591, 2011; also: % is scaled to controls: 0 for no effect and ±100 for the full control effect
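Pol eta (10 nM) was preincubated with compounds for 15 min at room temperature, after which fluorescent replication substrate (50 nM final) was added to start the reaction. Fluorescence was read kinetically at 0 and 10 min.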
* hit, by the source's call; ? = inconclusive; / = no result shown; [ ] = remark or other dose. Hits are enriched below; roughly 2.4% of the tested compounds scored in any of these assays. Calls follow the shape of the dose curve; as a rule, active = well fitted inhibition curve with a large enough effect; inconclusive = small, poorly fitted or top-dose-only effect, or another doubt; inactive = no such curve, though single readings can be large or run the other way. Potency is read from the fitted curve at half-maximal effect.

SMILES	KAT2A inh	GLS inh	Pol kappa inh	Pol iota inh	POLB inh	POLH inh
CCOC(=O)c1ccccc1NS(=O)(=O)c1ccccc1	2%	-7%	-17%	-23%[58.9 µM]	20%	-9%
CCOP(=O)(OCC)C(C#N)=C1SCN(c2ccccc2)CS1	/	-9%	-15%	?	/	40µM*
Cc1cccc(OCCCSc2nc(-c3ccc(C(C)(C)C)cc3)nc3cc(=O)[nH]n23)c1C	?	-7%	-17%	?	-24%	/
Cc1ccc(NC(=O)CN2C(=O)N/C(=C/c3ccco3)C2=O)cc1	?	-3%	?	13µM*	6.3µM*	?
CC(=O)Nc1cccc(NC(=O)CSc2ccc(-c3ccco3)nn2)c1	?	-20%	?	22µM*	25µM*	18µM*
O=C(O)/C=C/c1ccc(S(=O)(=O)Nc2ccc(OCc3ccccc3)cc2)cc1	-1%	11%	-7%	-14%	?	-10%
COc1cccc(NC(=O)CSc2nc3n[nH]c(C)c3c(=N)n2-c2cccc(OC)c2)c1	-29%	-1%	-7%	-14%	-2%	-18%
CCc1c(C)c2cc(Cl)c(O)c(CN(C)C)c2oc1=O	28µM*	4%	-1%	-41%[58.9 µM]	-3%	-2%
Cc1c(Br)c(O)c(Br)c2sc(=O)oc12	-25%	15%	?	6.3µM*	20µM*	?
O=C(Nc1cccc(S(=O)(=O)N2CCOCC2)c1)c1c2c(nc3ccccc13)CCC2	-21%	0%	-38%	45µM*	10µM*	?
COc1ccc(S(=O)(=O)Oc2ccc3ccccc3c2)cc1	-3%	4%	-4%	-6%	12%	-14%
Oc1c(/C=N/c2ccccn2)sc2ccccc12	-16%	19%	-15%	18%	22µM*	-17%
Cc1cccc(NC(=O)CN2C(=O)N/C(=C/c3ccc(-c4cccc(C(=O)O)c4C)o3)C2=O)c1	-10%	5%	-23%	-9%	?	79µM*
COc1ccc(NC(=O)CSc2ccc(-c3ccco3)nn2)cc1	-20%	2%	-22%	?	32µM*	?
COc1ccc(NC(=O)c2cc3c(COC(C)=O)cnc(C)c3oc2=Nc2cccc(C(=O)O)c2)c(OC)c1	3%	10µM*	-6%	-23%	-26%	3.2µM*
CN(Cc1ccco1)c1ncnc2ccc(-c3ccccc3Cl)cc12	-5%	17%	-2%	1%	/	-14%
COc1ccc(-c2cc(C(=O)N3CCN(c4ncccn4)CC3)c3ccccc3n2)c(OC)c1	-5%	-10%	-10%	5%	-9%	-14%
CCc1ccc(/C=C(/C#N)C(N)=S)s1	-5%	0%	-9%	-13%	4%	0%
CC(NS(=O)(=O)c1ccc(Cl)cc1)C(=O)NCc1ccco1 (stereo unspecified)	-4%	-2%	-39%	71µM*	?	-9%
COc1cc(C2/C(=C(\O)c3ccc4c(c3)CC(C)O4)C(=O)C(=O)N2CC2CCCO2)cc(OC)c1OC (stereo unspecified)	-24%	-4%	-11%	14%	-19%	-16%
CN(C)Cc1cc(C(C)(C)C)cc(C(C)(C)C)c1O	0%	-2%	-16%	1%	-2%	2%
O=C(Nc1cccc(Cl)c1Cl)c1cc(S(=O)(=O)N2CCCc3ccccc32)ccc1F	-14%	3%	-9%[60.1 µM]	-1%	0%	-19%
Cc1c2ccccc2nc2c(F)c(NCCO)c(F)c(F)c12	-18%	-21%	79µM*	?	?	?
CC(c1ncncc1F)[C@](O)(Cn1cncn1)c1ccc(F)cc1F (stereo partly specified)	0%	2%	4%[60.1 µM]	/	/	/

Compound activity from PubChem.
